Data taken from PubChem BioAssay (EPA / NIEHS).
Inconclusive results are not listed. The source made the active and inactive calls. The calls were made as follows: active = hit-call score of the fitted dose curve at least 0.9, where 1 is the maximum; inconclusive = response in the unintended direction; inactive = score below 0.9.

Tests used:
[1] = biological target: Estrogen receptor (Homo sapiens) (UniProt P03372); experiment: OT_ER_ERaERa_1440: Odyssey Thera (OT) 24-hour HEK293T Protein-Complementation Assay for Estrogen Receptor-alpha/-alpha Homodimer (AID 2283349);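 also: hits raise fluorescence above DMSO for agonists and antagonists alike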
Procedure, shortened: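 Readout is the rise in mean fluorescence from reporter fragment complementation when ERα LBD (aa 310-547) units dimerize in HEK293T cells. Measured 24 h after dosing and analysed as increase over DMSO control.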

[2] = biological target: Estrogen receptor (Homo sapiens) (UniProt P03372); experiment: OT_ER_ERaERa_0480: Odyssey Thera (OT) 8-hour HEK293T Protein-Complementation Assay for Estrogen Receptor-alpha/-alpha Homodimer (AID 2283351);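 also: rise in fluorescence from reassembled reporter fragments on ERα LBD homodimer in nucleus or whole cell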
Procedure, shortened: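 HEK293T cells stably expressing the human ERα ligand-binding domain (aa 310-547) as a homodimer PCA were dosed with compound for 8 h. Gain of fluorescence intensity versus DMSO vehicle was read by laser scanning cytometry.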

[3] = biological target: Estrogen receptor (Homo sapiens) + Estrogen receptor beta (Homo sapiens) (UniProt P03372+Q92731); experiment: OT_ER_ERaERb_0480: Odyssey Thera (OT) 8-hour HEK293T Protein-Complementation Assay for Estrogen Receptor-alpha/-beta Heterodimer (AID 2283352)
Procedure, shortened: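 HEK293T cells expressing ER-alpha/ER-beta LBD fusions to complementary reporter fragments were dosed with compound for 8 hours. Heterodimer formation was read as increased nuclear (agonist) or nuclear plus cytoplasmic (antagonist) mean fluorescence intensity versus DMSO vehicle.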

[4] = biological target: Androgen Receptor/SRC-1 Co-activator, AR (gene 367) (UniProt P10275); experiment: OT_AR_ARSRC1_0480: Odyssey Thera (OT) 8-hour HEK293T Protein-Complementation Assay for Androgen Receptor/SRC-1 Co-activator (AID 2283354);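 also: hits raise the complementation signal above DMSO so AC50 marks enhancers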
Procedure, shortened: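 HEK293T cells stably expressing AR and SRC-1 fused to split Venus YFP fragments via (Gly4Ser)2 linkers were read 8 h after compound dosing. Complementation was imaged at 488 and 635nm, and nuclear/cytoplasmic fluorescence ratio (488nm) was taken over ≥400 cells; gain-of-signal versus DMSO.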

Sequence of Estrogen receptor (Homo sapiens) (P03372 whole entry, looked up, the tested form may be a part): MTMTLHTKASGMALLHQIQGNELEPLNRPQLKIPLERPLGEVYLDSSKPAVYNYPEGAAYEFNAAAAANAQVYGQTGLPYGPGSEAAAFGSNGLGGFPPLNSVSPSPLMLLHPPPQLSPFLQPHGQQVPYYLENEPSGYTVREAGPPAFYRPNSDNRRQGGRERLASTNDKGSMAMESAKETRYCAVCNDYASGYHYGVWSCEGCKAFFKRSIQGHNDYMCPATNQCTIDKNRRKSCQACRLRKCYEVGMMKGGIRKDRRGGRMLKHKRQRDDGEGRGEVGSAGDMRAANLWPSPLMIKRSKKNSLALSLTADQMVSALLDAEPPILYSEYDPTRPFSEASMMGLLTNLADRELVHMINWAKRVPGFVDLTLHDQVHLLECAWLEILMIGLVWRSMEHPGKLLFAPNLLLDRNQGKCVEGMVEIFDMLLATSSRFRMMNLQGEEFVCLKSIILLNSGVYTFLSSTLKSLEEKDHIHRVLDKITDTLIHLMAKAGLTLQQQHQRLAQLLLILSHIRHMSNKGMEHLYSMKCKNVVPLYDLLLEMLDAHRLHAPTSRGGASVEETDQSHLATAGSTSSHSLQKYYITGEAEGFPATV
Sequence of Estrogen receptor (Homo sapiens) + Estrogen receptor beta (Homo sapiens) (P03372 whole entry, looked up, the tested form may be a part): as above
Sequence of Estrogen receptor (Homo sapiens) + Estrogen receptor beta (Homo sapiens) (Q92731 whole entry, looked up, the tested form may be a part): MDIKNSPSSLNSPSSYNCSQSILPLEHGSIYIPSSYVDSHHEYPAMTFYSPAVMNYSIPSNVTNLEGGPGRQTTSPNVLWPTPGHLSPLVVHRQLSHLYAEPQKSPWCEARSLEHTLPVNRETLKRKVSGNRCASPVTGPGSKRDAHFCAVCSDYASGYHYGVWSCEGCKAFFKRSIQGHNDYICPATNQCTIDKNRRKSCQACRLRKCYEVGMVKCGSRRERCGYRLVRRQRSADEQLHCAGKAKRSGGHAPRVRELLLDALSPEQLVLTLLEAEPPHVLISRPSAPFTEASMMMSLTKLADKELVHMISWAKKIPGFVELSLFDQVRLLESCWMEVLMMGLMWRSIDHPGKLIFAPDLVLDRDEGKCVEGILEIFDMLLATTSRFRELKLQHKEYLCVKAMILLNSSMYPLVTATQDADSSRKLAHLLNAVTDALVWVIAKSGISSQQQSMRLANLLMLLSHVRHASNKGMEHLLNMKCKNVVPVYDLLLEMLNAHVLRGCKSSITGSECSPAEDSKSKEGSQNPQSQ
Sequence of Androgen Receptor/SRC-1 Co-activator, AR (gene 367) (P10275 whole entry, looked up, the tested form may be a part): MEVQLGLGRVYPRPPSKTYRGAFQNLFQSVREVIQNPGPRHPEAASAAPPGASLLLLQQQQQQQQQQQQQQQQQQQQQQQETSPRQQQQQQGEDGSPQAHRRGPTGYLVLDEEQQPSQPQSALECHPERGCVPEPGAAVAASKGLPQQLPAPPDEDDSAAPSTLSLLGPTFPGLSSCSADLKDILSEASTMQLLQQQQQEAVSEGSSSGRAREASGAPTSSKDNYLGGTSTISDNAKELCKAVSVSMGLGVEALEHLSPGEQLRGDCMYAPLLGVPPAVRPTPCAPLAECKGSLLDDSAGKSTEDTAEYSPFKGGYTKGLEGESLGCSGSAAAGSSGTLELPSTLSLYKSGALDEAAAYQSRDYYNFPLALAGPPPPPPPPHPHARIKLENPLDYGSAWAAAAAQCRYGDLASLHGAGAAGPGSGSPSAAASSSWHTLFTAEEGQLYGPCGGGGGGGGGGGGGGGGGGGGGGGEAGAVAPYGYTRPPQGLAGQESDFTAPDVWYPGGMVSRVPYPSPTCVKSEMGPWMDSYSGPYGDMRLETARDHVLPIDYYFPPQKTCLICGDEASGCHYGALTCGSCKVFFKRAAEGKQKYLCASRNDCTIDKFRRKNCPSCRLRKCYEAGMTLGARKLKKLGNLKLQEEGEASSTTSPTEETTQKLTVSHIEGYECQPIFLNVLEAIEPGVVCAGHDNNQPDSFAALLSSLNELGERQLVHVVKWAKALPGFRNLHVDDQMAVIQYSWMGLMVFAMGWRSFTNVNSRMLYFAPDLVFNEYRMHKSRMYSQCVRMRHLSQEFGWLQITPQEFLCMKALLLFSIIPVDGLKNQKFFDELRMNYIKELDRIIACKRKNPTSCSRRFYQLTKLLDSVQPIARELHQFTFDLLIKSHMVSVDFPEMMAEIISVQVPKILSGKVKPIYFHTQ

| SMILES | outcome [1] | outcome [2] | outcome [3] | outcome [4] | AC50 [3] |
| --- | --- | --- | --- | --- | --- |
| O=c1[nH]cc(F)c(=O)[nH]1 | inactive | inactive | inactive | – | – |
| Cc1ccc(C)c(C)c1 | inactive | inactive | inactive | inactive | – |
| CCCCOC(=O)CCCCCCCCC(=O)OCCCC | inactive | inactive | inactive | – | – |
| O=C(N[C@@H](Cc1ccccc1)[C@@H](O)C(=O)N1C[C@@H](O)[C@@H](O)C1)c1cc2cc(Cl)ccc2[nH]1 | inactive | inactive | inactive | – | – |
| CCOC(=O)C(C)(C)Oc1ccc(Cl)cc1 | inactive | inactive | inactive | – | – |
| CC(=O)OCCOCCOCCOC(C)=O | inactive | inactive | inactive | – | – |
| C1CCC(SSC2CCCCC2)CC1 | inactive | inactive | – | – | 50 µM (active) |
| O=C(O)CCCCC(=O)O | inactive | inactive | inactive | – | – |
| Cc1ccc(C)c(O)c1C | inactive | inactive | – | inactive | – |
| Cc1cccc([N+](=O)[O-])c1C | inactive | inactive | inactive | – | – |
| CCCCCCOCCO | inactive | inactive | inactive | – | – |
| NS(=O)(=O)c1cc2c(cc1Cl)NCNS2(=O)=O | inactive | inactive | inactive | – | – |
| NCC1(Cc2noc(=O)[nH]2)CCCCC1 | inactive | inactive | inactive | – | – |
| CCCCCCCCCCO | inactive | inactive | inactive | – | – |
